Assay in all cases: PBM binding z-score (relative to random genomic background probes); higher = stronger binding; sequences stand for … in GC…GCGATTGACAGCGTAGAATGAAGG
Test [1] relates to FXR:RXRa (NR concentration 270 nM, RXRa partner concentration 90 nM). An outline of the steps: (§1)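 Custom Agilent 4×180K protein-binding microarrays carried double-stranded probes. Their 34-nt variable regions held direct-repeat seeds, single-nucleotide variants, half-site ablations and random human genomic background sequences. Arrays were incubated 1 h with ligand-free nuclear receptor dimers in PBS pH 7.4, 2% milk, 0.02% Triton X-100, 1 mM DTT, 0.2 mg/mL BSA and 0.4 mg/ml salmon testes DNA. Antibodies against each partner (one per run) detected binding, and scanned fluorescence was regression-normalized. Binding z-scores use random background probes as reference.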

In test [2] the test system is LXRa:RXRa (NR concentration 270 nM, RXRa partner concentration 90 nM). An outline of the steps:
as §1

For test [3], the system named is LXRa homodimer (NR concentration 270 nM). An outline of the steps:
as §1

The test system of test [4] is LXRb:RXRa (NR concentration 270 nM, RXRa partner concentration 90 nM). An outline of the steps:
as §1

Test [5] deals with LXRb homodimer (NR concentration 270 nM). The essentials:
as §1

The subject of test [6] is PPARa:RXRa (NR concentration 270 nM, RXRa partner concentration 90 nM). An outline of the steps: as §1
Test [7] concerns PPARg:RXRa (NR concentration 180 nM, RXRa partner concentration 90 nM). The essentials: as §1
Test [8] deals with PPARg:RXRa 270nM:90nM, anti-RXR (NR concentration 270 nM, RXRa partner concentration 90 nM). An outline of the steps: as §1
Test [9] concerns PPARg:RXRa 30nM:10nM, anti-RXR (NR concentration 30 nM, RXRa partner concentration 10 nM). The essentials:
as §1

The test system of test [10] is PPARg:RXRa 90nM:30nM, anti-RXR (NR concentration 90 nM, RXRa partner concentration 30 nM). An outline of the steps: as §1
Test [11] deals with PPARg:RXRa DBDmut IVT, anti-RXR (DBD mutation: RXRa K156A/R161A, NR concentration 270 nM, RXRa partner concentration 90 nM). The essentials:
as §1

In test [12] the test system is PPARg:RXRa IVT, anti-PPARg (NR concentration 270 nM, RXRa partner concentration 90 nM). The essentials: as §1
Test [13] concerns PPARg DBDmut:RXRa IVT, anti-PPARg (DBD mutation: PPARg1 K132A/R137A, NR concentration 270 nM, RXRa partner concentration 90 nM). The essentials:
as §1

The subject of test [14] is PPARg DBDmut IVT, anti-PPARg (DBD mutation: PPARg1 K132A/R137A, NR concentration 270 nM). The essentials:
as §1

The test system of test [15] is PPARg homodimer (NR concentration 180 nM). An outline of the steps:
as §1

The test system of test [16] is PXR:RXRa (NR concentration 270 nM, RXRa partner concentration 90 nM). An outline of the steps: as §1
Test [17] relates to PXR homodimer (NR concentration 270 nM). An outline of the steps:
as §1

Test [18] deals with RARa:RXR (NR concentration 270 nM, RXRa partner concentration 90 nM). The essentials: as §1
Test [19] deals with RARa homodimer (NR concentration 270 nM). The essentials:
as §1

The test system of test [20] is RARb:RXRa (NR concentration 270 nM, RXRa partner concentration 90 nM). An outline of the steps: as §1

Data on 6 sequences can be found in the supplement of paper PMC6555819.

In the case of TCATATAGGTAATACAGGTGAATGTCGGCATCTA, the PBM binding z-score in test [1] was 1.12; in test [2], 1.39; in [3], 0.495; in test [4], 0.986; in test [5], 0.337; in [6] it was 1.84. The PBM binding z-score was 1.73 in [7]; 2.58 in test [8]; 4.19 in [9]; 3.28 in test [10]; 4.3 in test [11]; 3.5 in test [12]. In addition, the PBM binding z-score came out at 1.54 in test [13]; 1.28 in test [14]; 1.27 in test [15]; 0.727 in test [16]; 0.579 in test [17]; 1.2 in test [18]. Also, the PBM binding z-score in [19] amounted to 1.94; in test [20], 0.634.
As for CATACAGGGTCAGCTAGGCAAGAGTAGGGACGGC, the PBM binding z-score was 4.09 in test [1]; 2.76 in test [2]; -0.331 in [3]; 1.96 in test [4]; 0.0161 in test [5]; 4.34 in test [6]. The PBM binding z-score in [7] worked out at 3.37; in test [8], 3.02; in test [9], 0.458; in test [10] it was 1.77; in test [11], 0.883; in test [12], 2.27. Further, the PBM binding z-score in test [13] is 0.128; in [14], 0.564; in [15] it was 1.62; in [16] it was 1.97; in test [17] it was -0.336; in test [18], 2.62. Also, the PBM binding z-score is 0.47 in [19] and 3.91 in test [20].
Regarding CCCGACAGGTGAAAGGTAACTCAGTCTGGTACGC, the PBM binding z-score in test [1] was 0.639; in test [2] it was 0.898; in [3], -0.133; in test [4] it was 0.876; in test [5] it was -0.143; in test [6], 3.39. In addition, the PBM binding z-score in [7] is 5.1; in [8] it was 5.75; in test [9], 3.73; in test [10] it was 5.61; in test [11] it was 1.64; in [12], 2.67. The PBM binding z-score was -0.316 in test [13]; -0.825 in test [14]; 0.815 in test [15]; 0.798 in test [16]; 0.0265 in test [17]; 1.73 in test [18]. The PBM binding z-score in test [19] came out at 0.375; in test [20], 1.09.
For the sequence CGTCCAAGGTCATAGGAGGTGAGTGAAGACAGAT, the PBM binding z-score in test [1] was determined as 7.28; in test [2], 5.61; in test [3], 1.23; in test [4], 4.25; in test [5], 0.462; in test [6] it was 5.79. Further, the PBM binding z-score in [7] was determined as 4.94; in test [8] it was 5.08; in test [9], 1.98; in [10], 3.99; in [11], 2.78; in [12] it was 4.36. Further, the PBM binding z-score in test [13] stood at 0.426; in test [14] it was 0.754; in test [15], 2.6; in test [16], 4.84; in test [17], 1.4; in test [18], 4.65. For the same sequence, the results for the PBM binding z-score in test [19] and in test [20] were 0.644 and 5.24, respectively.
In the case of TCTATAAGTTGATTAGGGCAACCGAAACAGCGGA, the PBM binding z-score in [1] was 0.561; in [2] it was 0.285; in test [3], 0.0111; in test [4] it was 0.135; in test [5], -0.0997; in [6], 1.13. For the same sequence, the PBM binding z-score in test [7] worked out at 0.429; in test [8], 2.02; in test [9], 3.59; in [10] it was 2.83; in [11], 2.11; in test [12], 1.45. Also, the PBM binding z-score in test [13] stood at 0.91; in test [14], 0.949; in test [15] it was 0.532; in test [16] it was 0.227; in [17], 0.561; in test [18], 0.489. The results for the PBM binding z-score in [19] and in test [20] were 0.661 and 1.13, respectively.
AGTCAAAGTTCGCTAGGTAACGTAAGATTCAGCT: the PBM binding z-score in [1] is 0.102; in [2] it was 0.248; in test [3], -0.0137; in test [4], 0.158; in [5] it was -0.513; in [6], 0.793. Also, the PBM binding z-score came to 1.64 in test [7]; 2.36 in [8]; 0.554 in [9]; 1.85 in test [10]; 0.109 in [11]; 1.13 in [12]. Also, the PBM binding z-score amounted to 0.0923 in [13]; 0.244 in test [14]; 0.129 in [15]; 0.563 in test [16]; 0.141 in test [17]; 0.661 in [18]. For the same sequence, the PBM binding z-score in test [19] came out at 0.175; in test [20] it was 2.
